An excerpt weighted towards active compounds, which were near 10% of everything screened.
HPGD inh: inhibitors of human 15-hydroxyprostaglandin dehydrogenase (HPGD); purified HPGD, NADH fluorescence kinetic, PGE2 substrate; P15428; 150,000 tested, 4.3% active; Potency, µM, hits mostly inhibitors
Target sequence (P15428 whole entry, looked up): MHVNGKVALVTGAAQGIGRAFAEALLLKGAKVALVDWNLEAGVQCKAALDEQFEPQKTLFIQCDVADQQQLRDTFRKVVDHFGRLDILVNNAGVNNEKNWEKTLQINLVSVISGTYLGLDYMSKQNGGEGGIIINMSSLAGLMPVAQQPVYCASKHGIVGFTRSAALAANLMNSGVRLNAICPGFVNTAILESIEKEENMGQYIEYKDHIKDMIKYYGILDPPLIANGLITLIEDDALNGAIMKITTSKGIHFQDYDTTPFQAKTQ
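20 nM HPGD preincubated 15 min at room temperature with compound in 50 mM Tris-HCl pH 8, 0.01% Tween 20. Started with 1 mM NAD+ and 30 uM prostaglandin E2; NADH fluorescence (360/450 nm) read 5 times over 30-s intervals, last minus first.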
ALDH1A1 inh: inhibitors of human aldehyde dehydrogenase 1A1 | AID 1030 | Purified ALDH1A1, NADH fluorescence, propionaldehyde substrate | P00352 | Potency, µM (titrated, usually from 75.3 µM), usual class: inhibitors | 220,000 tested, 7.3% active
LMNA splice mod: changes lamin A minigene splicing in HeLa cells. HeLa LMNA splicing GFP/RFP minigene ratio, 48 h. Potency, µM (highest dose often 46.1 µM), actives largely listed as inhibitors. 200,000 tested, 0.01% active; active = well fitted inhibition curve with a large enough effect in the signal ratio, with a control signal flat, not every such curve was filed as active; inconclusive = small, poorly fitted or top-dose-only effect, or effect the other way, or a change in a side signal; the % refers to the signal ratio
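S3 HeLa cells stably expressing lamin A-EGFP splicing minigene plus DsRed2, 600 cells/well, 48 h compound exposure at 37C. Laser-scanning cytometry; analysed as GFP (500-530 nm)/RFP (575-640 nm) total intensity ratio; 0.5% DMSO vehicle.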
12-hLO inh: inhibitors of human 12-lipoxygenase (ALOX12). P18054. purified 12-hLO, xylenol orange hydroperoxide absorbance. Potency, µM (top dose mostly 57.1 µM), actives largely listed as inhibitors. 150,000 tested, 0.12% active. AID 1452; active = well fitted inhibition curve with a large enough effect; inconclusive = small, poorly fitted or top-dose-only effect; also: nearly all actives have a fitted effect of over 55% in size
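Lipoxygenase turnover measured by absorbance at 573 and 405 nm after Fe-XO development. Human 12hLO 150 nM, arachidonate 40 uM, pH 7.0 Hepes buffer with detergent; 15 min compound preincubation, 30 min reaction.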
PNC assembly inh: inhibitors of perinucleolar compartment assembly; PC3M PTB-GFP, PNC prevalence imaging, 16 h; hits give low values; activity change (PNC), negative = inhibition, % at 10 µM; 140,000 tested, 3.1% active; AID 2417;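 active = readout at or below -70, meaning at least 70% loss of cells showing the perinucleolar compartment, a nuclear body marking cancer cells; inconclusive = readout between -30 and a set limit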
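PC3M cells stably expressing PTB-GFP, 750–1000 cells/well, treated 16 h at 37 °C with compound (23 nl of library stock), in duplicate. After paraformaldehyde fixation and Hoechst stain, imaged at 20x; PNC prevalence scored by image analysis.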
Of the large screens only hits and unclear results are named; the others gave an inactive call. Unless noted, calls follow the shape of the dose curve; as a rule, active = well fitted inhibition curve with a large enough effect (not every such curve was filed as active); inconclusive = small, poorly fitted or top-dose-only effect, or another doubt; inactive = no such curve, though single readings can be large or run the other way.

Cc1ccccc1Nc1nc(-c2sc(NC(=O)c3ccccc3)nc2C)cs1	HPGD inh inconclusive, ALDH1A1 inh 20µM
COc1ccc(OC)c(C2C=C(c3ccc(C)c(C)c3)Nc3nnnn32)c1 (stereo unspecified)	ALDH1A1 inh 20µM, LMNA splice mod inconclusive
COc1ccccc1NC(=O)N1CCOc2ccccc21	none (no result: HPGD inh, ALDH1A1 inh, 12-hLO inh, PNC assembly inh)
CC(=O)NS(=O)(=O)c1ccc(NC(=O)c2ccc3c(c2)C(=O)N(CCC(C)C)C3=O)cc1	HPGD inh 28.2µM, ALDH1A1 inh inconclusive
COc1cccc(C2CC(C(F)(F)F)n3ncc(C(=O)NCC4CCCO4)c3N2)c1 (stereo unspecified)	HPGD inh 14µM
Oc1ccc(CNc2ccc(F)cc2)c2cccnc12	ALDH1A1 inh 8.9µM, LMNA splice mod inconclusive, 12-hLO inh inconclusive
O=C(c1cccc(F)c1)N1CCc2ccccc2C1	HPGD inh 5.01µM, ALDH1A1 inh 14.1µM
CC(=O)N1CCc2c(sc(NC(=O)CN3C(=O)CCC3=O)c2C(N)=O)C1	HPGD inh inconclusive, ALDH1A1 inh inconclusive, PNC assembly inh inconclusive
CCOC(=O)c1ccc(NS(=O)(=O)c2cn(C)c(C)n2)cc1	none (no result: HPGD inh, ALDH1A1 inh, 12-hLO inh, PNC assembly inh)
O=[N+]([O-])c1cc(S(=O)(=O)N2CCCC2)ccc1N/N=C/c1cccnc1	none
CCN(CC)C(=S)SCC(=O)NC12CC3CC(CC(C3)C1)C2	HPGD inh 14µM, ALDH1A1 inh 4.5µM, LMNA splice mod inconclusive
CCOC(=O)c1sc2nc3n(c(=O)c2c1C)CCC(C)CC3 (stereo unspecified)	HPGD inh 25.1µM, ALDH1A1 inh 11.2µM
CC(C)=CCC/C(C)=C/COc1c2occc2cc2ccc(=O)oc12	HPGD inh inconclusive, ALDH1A1 inh 8.9µM (no result: LMNA splice mod, PNC assembly inh)
CC(C)CNC(=O)CSc1ccc(Cl)cc1	HPGD inh 15.8µM
CC(C)=CCC/C(C)=C/COc1ccc2ccc(=O)oc2c1	HPGD inh inconclusive, ALDH1A1 inh inconclusive (no result: LMNA splice mod, PNC assembly inh)
CN(C)S(=O)(=O)c1ccc(Nc2ccc(-c3ccc4c(c3)OCCO4)nn2)cc1	ALDH1A1 inh inconclusive
Cc1ccccc1OCc1nc2ccccc2c(=O)n1NC(=O)c1ccco1	PNC assembly inh -100
Cc1ccc(N2CC(NC(=O)C(=O)c3c[nH]c4ccccc34)CC2=O)cc1 (stereo unspecified)	none (no result: HPGD inh, ALDH1A1 inh, 12-hLO inh, PNC assembly inh)
COc1cc(OC)c(OC)cc1/C=C/c1nc2cc3ccccc3cc2c(=O)n1-c1ccccc1Br	none (no result: HPGD inh, ALDH1A1 inh, 12-hLO inh, PNC assembly inh)
COc1ccc(C2c3c(oc4ccc(Cl)cc4c3=O)C(=O)N2CCCN(C)C)cc1OC (stereo unspecified)	none (no result: HPGD inh, ALDH1A1 inh, 12-hLO inh, PNC assembly inh)
COc1cccc(-n2c(SCC(=O)NCCC3=CCCCC3)nc3n[nH]c(C)c3c2=N)c1	ALDH1A1 inh 20µM, LMNA splice mod inconclusive
Cc1cccc(N2CCN(C(=O)C3CCN(c4nnc(-n5cccc5)s4)CC3)CC2C)c1 (stereo unspecified)	LMNA splice mod inconclusive, PNC assembly inh -112.2
CCOC(=O)N1CCN(S(=O)(=O)c2cc(Br)cc3c2N(C(=O)CC)CC3)CC1	PNC assembly inh inconclusive
Cc1ccc(NC(=S)NCc2ccc3[nH]c4c(c3c2)CCCC4)cc1	ALDH1A1 inh 18µM, LMNA splice mod inconclusive, 12-hLO inh inconclusive
CCCCCC(=O)NNC(=O)Cc1ccc([N+](=O)[O-])cc1	none (no result: HPGD inh, LMNA splice mod, 12-hLO inh, PNC assembly inh)
COc1cccc([C@@H]2Oc3ccc(Br)cc3C[C@H]2OC(=O)NS(=O)(=O)c2ccc(C)cc2)c1	none (no result: LMNA splice mod, 12-hLO inh, PNC assembly inh)
O=C(c1cncc(Br)c1)N1CCc2ccccc2C1	HPGD inh 10µM, PNC assembly inh inconclusive
O=C(Nc1ccc2c(c1)OCO2)c1cccc2c1C(=O)N(C1CCCCC1)C2	none (no result: HPGD inh, LMNA splice mod, 12-hLO inh, PNC assembly inh)
CCOC(=O)c1noc2ncnc(Nc3cccc(C(F)(F)F)c3)c12	none (no result: HPGD inh, ALDH1A1 inh, 12-hLO inh, PNC assembly inh)
C[C@@H]1CC2(OC[C@]3(C)O[C@H]23)O[C@H]2C[C@@]3(C)[C@@H]4CC[C@H]5C(C)(C)C(O[C@@H]6OC[C@@H](O)[C@H](O)[C@H]6O)CC[C@@]56C[C@@]46CC[C@]3(C)[C@@H]12 (stereo partly specified)	none (no result: LMNA splice mod, PNC assembly inh)
Cc1cccc2cc(CN(Cc3ccc(F)cc3)Cc3nnnn3C3CCCC3)c(=O)[nH]c12	ALDH1A1 inh 14.1µM
CCC1CCc2c(sc(NC(=O)C3c4ccccc4Oc4ccccc43)c2C(N)=O)C1 (stereo unspecified)	HPGD inh inconclusive, ALDH1A1 inh inconclusive, PNC assembly inh -95
CCOC(=O)NC[C@H](Cc1ccc(OCCc2nc(-c3ccccc3)oc2C)cc1)N/C(C)=C\C(=O)c1ccc(C(F)(F)F)cc1	HPGD inh inconclusive, ALDH1A1 inh inconclusive (no result: LMNA splice mod, PNC assembly inh)
CC(C)=CCOc1ccc(/C=C/C(=O)c2ccc(OCC=C(C)C)cc2OCC(=O)O)cc1	HPGD inh 11µM, LMNA splice mod inconclusive (no result: PNC assembly inh)
Fc1ccc(/C=N/N2CCOCC2)c(F)c1	none (no result: HPGD inh, 12-hLO inh, PNC assembly inh)
COc1ccccc1Nc1nc(-c2ccc3c(c2)NC(=O)CO3)cs1	ALDH1A1 inh inconclusive (no result: HPGD inh, 12-hLO inh, PNC assembly inh)
Cc1ccc(S(=O)(=O)N2CCN(C(=O)CSc3ncc(C(F)(F)F)cc3Cl)CC2)cc1	ALDH1A1 inh 2.8µM, LMNA splice mod inconclusive
O=C(c1csnn1)N1CCC2(CCCN(c3cccc(-c4ccccc4)c3)C2)CC1	none (no result: LMNA splice mod, PNC assembly inh)
CC(=O)OC(C(=O)NC1CCCCC1)c1ccc(Cl)cc1 (stereo unspecified)	none
COc1cc2oc(=O)cc(-c3ccc(-c4sccc4C=O)cc3)c2c(OC)c1OC	none (no result: LMNA splice mod, PNC assembly inh)
O=C(O)C1CC=CCC1C(=O)Nc1cccc(F)c1 (stereo unspecified)	ALDH1A1 inh 28.2µM
Cc1ccc(N(CC(=O)Nc2ccccc2-c2ccccc2)S(=O)(=O)c2ccccc2)cc1	none
N#CC1=C2SCN(Cc3ccccc3)CN2C(=O)CC1c1ccccc1F (stereo unspecified)	HPGD inh 28µM, ALDH1A1 inh 10µM
COc1ccc(NC(=O)C2C3C=CC(C3)C2C(=O)NCc2ccco2)c(OC)c1 (stereo unspecified)	HPGD inh 25µM, ALDH1A1 inh inconclusive
Nc1nc2ccccc2n1C(=O)CCc1ccccc1	LMNA splice mod inconclusive, PNC assembly inh -87
O=C(CN1CCCCC1)Nc1ccccc1NC(=O)CN1CCCCC1	PNC assembly inh inconclusive

Bioassay records: PubChem BioAssay, National Center for Advancing Translational Sciences (NCATS)
